{
  "source": "PubChem BioAssay AID588413",
  "about": "(Sanford-Burnham Center for Chemical Genomics, 2011)",
  "note": "Screen size: about 340,000 compounds; about 2,500 (0.74%) were called active.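 Rule for the calls: active = inhibition above about 55% (limit read from the data); inactive = the rest.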 What follows is part of a selection rich in actives, with near analogues and random picks from the rest.",
  "data": [
    {"test": "blockers of Gli reporter signaling – luciferase luminescence, Sufu-KO-LIGHT cells, uHTS, primary screen (AID 588413);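 note: 0% = DMSO-treated cells and 100% = wells with medium but no cells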", "conditions": "Sufu-KO-LIGHT fibroblasts, at 5 µM, stronger effect = higher value", "values": [
      {"smiles": "Cc1nn(C)c(C)c1S(=O)(=O)N1CCC(CO)(Cc2ccc(Cl)cc2)CC1", "inhibition": "8.21% (inactive)"},
      {"smiles": "CC1=C(C(=O)NC2CC(C)(C)Cc3c2cnn3-c2ccc(C)cc2)OCCO1", "note": "(stereo not given)", "inhibition": "13.4% (inactive)"},
      {"smiles": "CCCC1=Nc2cc(C(=O)NCCN3CCCC3)ccc2Sc2ccccc21", "inhibition": "18.7% (inactive)"},
      {"smiles": "Cc1ccc(-c2cc(C(=O)NC3CCN(Cc4ccccc4)CC3)c3ccccc3n2)cc1", "inhibition": "10.8% (inactive)"},
      {"smiles": "CCOC(=O)c1ccc(NC(=O)Cc2cccs2)cc1", "inhibition": "-48% (inactive)"},
      {"smiles": "Cc1ccc(-c2cn3cc(C)ccc3n2)cc1", "inhibition": "63.8% (active)"},
      {"smiles": "O=C(O)c1ccc(N/N=C/c2ccc3ncccc3c2)cc1", "inhibition": "67% (active)"},
      {"smiles": "COc1ccc(CCNC(=O)CCn2c(=O)c3ccccc3n(CC(=O)NCC3CCCO3)c2=O)cc1OC", "note": "(stereo not given)", "inhibition": "2.58% (inactive)"},
      {"smiles": "CCN(CC)CCNC(=O)c1ccc(NC(=O)c2cc(-c3ccncc3)nc3ccccc23)cc1", "inhibition": "64.3% (active)"},
      {"smiles": "O=C1C(Cl)=C(N2CCOCC2)C(=O)N1c1ccccc1", "inhibition": "0.4% (inactive)"},
      {"smiles": "O=C(OCC(=O)N1CCc2ccccc21)C1CCCN1S(=O)(=O)c1ccc(Cl)cc1", "note": "(stereo not given)", "inhibition": "-11.8% (inactive)"},
      {"smiles": "CC(C)OCC(O)CN1CCN(C(c2ccccc2)c2ccccc2)CC1", "note": "(stereo not given)", "inhibition": "76.8% (active)"},
      {"smiles": "CC1(C)CC(=O)C=C(N2CCOCC2)C1", "inhibition": "-5.06% (inactive)"},
      {"smiles": "Cc1ccsc1C(=O)OCC(=O)Nc1cccc(F)c1", "inhibition": "-43.7% (inactive)"},
      {"smiles": "Cc1cc(C(=O)N/N=C/c2ccccn2)c2ccccc2n1", "inhibition": "1.36% (inactive)"},
      {"smiles": "O=C1[C@@H](c2ccccc2)[C@@H](c2ccccc2)N1c1cccnc1", "inhibition": "7.59% (inactive)"},
      {"smiles": "CC(NC(=O)C1CCC(CNc2c(N3CCOCC3)c(=O)c2=O)CC1)c1ccccc1", "note": "(stereo not given)", "inhibition": "-5.64% (inactive)"},
      {"smiles": "O=C(NNS(=O)(=O)Cc1ccccc1)c1ccc([N+](=O)[O-])cc1", "inhibition": "-11.2% (inactive)"},
      {"smiles": "CC(C)OC(=O)c1ccc(NCc2cc(O)ccc2O)cc1Cl", "inhibition": "-6.82% (inactive)"},
      {"smiles": "CCCc1cc(=O)[nH]c(SCC(=O)c2cc(C)n(CCC)c2C)n1", "inhibition": "1.52% (inactive)"},
      {"smiles": "O=C(C1CCCO1)N1CCN(C(=S)NC2CC2)CC1", "note": "(stereo not given)", "inhibition": "-11.3% (inactive)"},
      {"smiles": "c1c2c(cc3sc(N4CCCCC4)nc13)OCCO2", "inhibition": "66.6% (active)"},
      {"smiles": "O=C(c1cc(COc2ccc(F)c(F)c2)on1)N1CCOCC1", "inhibition": "-41.7% (inactive)"},
      {"smiles": "COc1cc2ccccc2cc1C(=O)N1CCOCC1", "inhibition": "-5.57% (inactive)"},
      {"smiles": "CC(C)NC(=O)C(=O)NCCN1CCN(S(=O)(=O)c2ccc(Cl)cc2)CC1", "inhibition": "-1.75% (inactive)"},
      {"smiles": "CC1CCCN(C(=O)Cn2c(=O)oc3ccccc32)C1", "note": "(stereo not given)", "inhibition": "1.13% (inactive)"},
      {"smiles": "Cc1ccc(C(=O)C(=S)N2CCOCC2)cc1", "inhibition": "-12.9% (inactive)"},
      {"smiles": "CN1C(=O)CC(c2ccccc2)C1=O", "note": "(stereo not given)", "inhibition": "1.09% (inactive)"},
      {"smiles": "CCN(CC)CCCN=Cc1c(O)n(-c2ccc(C)cc2)c(=O)c2ccccc12", "inhibition": "-0.11% (inactive)"},
      {"smiles": "C[C@H](CO)N1C[C@H](C)[C@@H](CN(C)Cc2ccc(-c3ccccc3)cc2)Oc2ccc(NC(=O)Cn3cnnn3)cc2C1=O", "inhibition": "-7.22% (inactive)"},
      {"smiles": "CN1C(CC(=O)Nc2ccc(Br)cc2)c2ccccc2CC1(C)C", "note": "(stereo not given)", "inhibition": "75.8% (active)"},
      {"smiles": "CCOC(=O)c1c(C)[nH]c(C(=O)NCCN2CCOCC2)c1C", "inhibition": "17.9% (inactive)"},
      {"smiles": "CC(=NNC(=S)N1CCCCCC1)c1ccccn1", "inhibition": "63.6% (active)"},
      {"smiles": "CC(=O)Cn1cnc2c(cnn2-c2ccccc2)c1=O", "inhibition": "-18.4% (inactive)"},
      {"smiles": "Cc1cc(NC(=O)c2cccc(N3C(=O)CCC3=O)c2)no1", "inhibition": "98.8% (active)"},
      {"smiles": "O=C(c1ccccc1)c1ccc2nc(N3CCCCC3)c3nncn3c2c1", "inhibition": "6.66% (inactive)"},
      {"smiles": "CN(C(=O)c1cccc([N+](=O)[O-])c1)c1ccccc1C(=O)NCc1ccccc1", "inhibition": "0.49% (inactive)"},
      {"smiles": "COc1cc(Cl)c(C)cc1NC(=O)CSc1nnc(CN2CCCC2)o1", "inhibition": "1.49% (inactive)"},
      {"smiles": "CC(=O)c1ccc(S(=O)(=O)NCCC(=O)N2CCN(c3ccccn3)CC2)cc1", "inhibition": "-5.24% (inactive)"},
      {"smiles": "COc1ccc(NC(=O)CNC(=O)Cn2ccc3ccccc3c2=O)c(OC)c1", "inhibition": "-0.61% (inactive)"},
      {"smiles": "Cc1cc([N+](=O)[O-])ccc1NCc1cccc([N+](=O)[O-])c1", "inhibition": "8.75% (inactive)"},
      {"smiles": "CCOC(=O)CCNC(=O)N1CCCC(C(=O)c2ccccc2SC)C1", "note": "(stereo not given)", "inhibition": "4.81% (inactive)"},
      {"smiles": "CC(=O)NCc1ccc(S(=O)(=O)NC2CCN(Cc3ccccc3)CC2)cc1", "inhibition": "-8.88% (inactive)"},
      {"smiles": "CCS(=O)(=O)Nc1ccc(C2=NN(S(=O)(=O)c3ccc(F)cc3)C(c3ccco3)C2)cc1", "note": "(stereo not given)", "inhibition": "1.29% (inactive)"},
      {"smiles": "CCN1/C(=C\\c2ccc3ccccc3[n+]2CC)Sc2cc(C)ccc21", "inhibition": "90% (active)"},
      {"smiles": "COc1ccccc1-c1nnc(NC(=O)c2cccc(N3C(=O)CCC3=O)c2)o1", "inhibition": "-6.14% (inactive)"},
      {"smiles": "COc1ccc(NC(=O)CCC(=O)Nc2cc(OC)c(NC(=O)c3ccco3)cc2OC)c(OC)c1", "inhibition": "15.2% (inactive)"},
      {"smiles": "O=C(COc1cccnc1[N+](=O)[O-])Nc1ccc(Cl)cc1F", "inhibition": "-19.8% (inactive)"},
      {"smiles": "COc1cccc(/C=N/Nc2ccc(S(=O)(=O)Nc3ccccc3C(=O)O)cc2[N+](=O)[O-])c1O", "inhibition": "6.14% (inactive)"},
      {"smiles": "O=C(N=C1SC2CS(=O)(=O)CC2N1c1cc(Cl)ccc1Cl)C1CC1", "note": "(stereo not given)", "inhibition": "6.54% (inactive)"},
      {"smiles": "COc1ccc(C2C(C#N)=C(/N=C/N3CCOCC3)OC3=C2C(=O)CC(C)(C)C3)cc1OC", "note": "(stereo not given)", "inhibition": "1.58% (inactive)"},
      {"smiles": "COC(=O)c1c(C)[nH]c(C(=O)NCCc2ccc(S(N)(=O)=O)cc2)c1C", "inhibition": "-12.2% (inactive)"},
      {"smiles": "O=C(OC1CCOC1=O)c1ccc(-c2nc3ccccc3s2)s1", "note": "(stereo not given)", "inhibition": "-21% (inactive)"},
      {"smiles": "Oc1c(CN2CCCC2)cc(COCc2ccccc2)c2cccnc12", "inhibition": "77.7% (active)"},
      {"smiles": "Cc1ccc(NC(=O)c2cccc(S(=O)(=O)N3CCCc4ccccc43)c2)nc1", "inhibition": "-3.22% (inactive)"},
      {"smiles": "COCCn1c(CN2CCC(Cc3ccccc3)CC2)nc2c1c(=O)n(C)c(=O)n2C", "inhibition": "66.7% (active)"},
      {"smiles": "CCOP1(=O)C=C(C(C)(C)C)OC1c1ccc(F)cc1", "note": "(stereo not given)", "inhibition": "8.49% (inactive)"},
      {"smiles": "CC(C)OCCCNc1ncnc2c1[nH]c1ccc(F)cc12", "inhibition": "62% (active)"},
      {"smiles": "Cc1[nH]nc(-c2ccc(OCc3cnn(-c4ccccc4)c3)cc2O)c1Oc1ccc(Cl)cc1", "inhibition": "4.97% (inactive)"},
      {"smiles": "CSc1ncccc1C(=O)NCc1ccccc1Cl", "inhibition": "-8.35% (inactive)"}
    ]}
  ]
}
